Screens from PubChem BioAssay.
Shown are actives, neighbours in structure and some others; about 3.8% of the full set was active somewhere.
HT1080-NT tox: kills 2HG-producing HT-1080-NT fibrosarcoma cells | HT-1080-NT fibrosarcoma viability, CellTiter-Glo ATP luminescence, 48 h | Potency, µM (top dose mostly 46.1 µM), without a hit: top-dose activity, negative = less viability, most hits filed as cytotoxic | hit rate 1.6% among 360,000 | AID 686970;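 also: NT is the 2HG producing partner of a matched IDH1 knockdown line; 0% = DMSO-treated cells and -100% = media-only wells without cells; nearly all actives have a fitted effect of over 55% in size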
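750 cells/well, RPMI + 5% FBS; 2 h settle, compound pin-transfer, 48 h at 37 degrees C. CellTiter-Glo 10 min RT, luminescence. Normalized to DMSO and media-only wells.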
ATXN2 expr inh: ATXN2 expression inhibition; Potency, µM (titrated, usually from 57 µM), for inactives: at the top dose activity change, negative = inhibition, actives largely listed as inhibitors; HEK-293 ATXN2-luciferase reporter, luminescence, 24 h; hit rate 0.72% among 360,000; also: % is scaled to controls: 0 for no effect and ±100 for the full control effect; nearly all actives have a fitted effect of over 55% in size
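qHTS (up to 57 uM final) was run with 24 h compound exposure of reporter cells at 37 °C. Each well was multiplexed: SteadyGlo luminescence measured ATXN2-luciferase expression after a fluorogenic Gly-Phe-AFC viability readout (25 uM final).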
S2 tox: viability counter-screen for ATXN expression inhibitors | AID 651635 | Potency, µM (highest dose often 56.7 µM), usual class: cytotoxic | hit rate 0.49% among 400,000 | S2 cells (HEK-293 line with an ATXN2-luciferase reporter) viability, CellTiter-Fluor protease fluorescence, 24 h; also: nearly all actives have a fitted effect of over 40% in size
TGFb SMAD3 inh: TGF-b pathway inhibition; Potency, µM (highest dose often 46.1 µM), for inactives: top-dose activity, negative = inhibition, hits mostly inhibitors; hit rate 1.2% among 410,000; HepG2 CAGA-GFP TGF-b/SMAD3 reporter, GFP fluorescence, 18 h; TGF-beta stimulated, 500 pg/mL final; also: % is scaled to controls: 0 for no effect and ±100 for the full control effect; nearly all actives have a fitted effect of over 65% in size
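HEPG2 CAGA-GFP cells (1000/well, DMEM with 1% FBS) were pre-incubated 2 h at 37 degrees C, given compound by pin tool, then stimulated with TGF-beta at 500 pg/mL final for 18 h before per-cell GFP fluorescence imaging.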
HepG2 tox: counter-screen for TGF-b inhibitors: cytotoxicity in HepG2 cells | HepG2 CAGA-GFP viability, ATP luminescence, 18 h | Potency, µM (highest dose often 46.1 µM), without a hit: at the top dose activity change, negative = cytotoxicity, usual class: cytotoxic | hit rate 0.76% among 410,000
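CellTiter-Glo luminescence gave cytotoxicity after 18 hours at 37 degrees C. The cells were HepG2 CAGA-GFP in 1% FBS DMEM, stimulated with 500 pg/mL TGF-beta after compound addition. %Activity was normalised to no-cell wells (complete cell-killing) and DMSO (no toxicity), and curves were fitted and classified.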
HT1080 IDH1KD tx: kills HT-1080 cells with IDH1 knockdown; HT-1080 IDH1 knockdown viability, ATP luminescence, 48 h; Potency, µM (doses to about 46.1 µM), for the others: top-dose activity, negative = toxicity, actives largely listed as cytotoxic; hit rate 2% among 360,000;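 also: 0% = DMSO wells and -100% = cell-free medium wells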
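In this qHTS, HT-1080 cells depleted of IDH1 are exposed for 48 h at 37 °C to compound titrations. Toxicity is scored from CellTiter-Glo luminescence, with DMSO as full viability and medium alone as none.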
Starred values were filed as active, the others as inactive; i = inactive; ? = inconclusive; · = no result shown; ! = not active in a repeat; [ ] = remark or other dose. Calls follow the shape of the dose curve; as a rule, active = well fitted curve in the direction sought with a large enough effect; inconclusive = small, poorly fitted or top-dose-only effect, or another doubt; inactive = no such curve, though single readings can be large; an effect the other way counts as inactive or inconclusive. Potency is read from the fitted curve at half-maximal effect.

SMILES	HT1080-NT tox	ATXN2 expr inh	S2 tox	TGFb SMAD3 inh	HepG2 tox	HT1080 IDH1KD tx
Clc1ccc(-c2csc3ncnc(Sc4nnnn4-c4ccccc4)c23)cc1	·	·	·	6.3µM*	6.3µM*	·
CCn1c(COc2cccc(C)c2C)nnc1SCC(=O)N1CCN(c2ccc(OC)cc2)CC1	-8%	-18%	i	-2%	4%	-19%
O=C(NCC1CN(c2ccc(N3CCOCC3=O)cc2)C(=O)O1)c1ccc(Cl)s1 (stereo unspecified)	·	-20%	i	·	·	·
COc1ccc(OC)c(NC(=O)Cn2cc(S(=O)(=O)c3ccccc3)c(=O)c3cc(C)ccc32)c1	·	11%	i	-17%	-2%	·
CCOC(=O)C(=NC(C)CC)NNc1ccc(Br)cc1 (stereo unspecified)	16µM*	-30%	i	-3%	-15%	?
Cc1ccsc1C(=O)N1CC(=O)Nc2ccccc21	?	-16%	i	1%	-31%	18µM*
COCc1cc(Sc2ccc(Cl)cc2)nc(C)n1	-12%	-13%[11.3 µM]	i	-1%	-16%	-4%
O=C(CCCN1C(=O)/C(=C/c2ccccc2Cl)SC1=S)Nc1cccnc1	-2%	?	14µM*	-1%	-1%	0%
O=C1c2ccccc2C(=O)C12OC2c1ccc(Cl)cc1Cl (stereo unspecified)	21µM*	?	?	?	20µM*	?
Cc1cc(NC(=O)COC(=O)c2ccc(S(=O)(=O)N3CCCc4ccccc43)cc2)no1	4.1µM*	-19%	i	13%	-12%	4.1µM*
O=C(COc1ccc(Br)cc1CNCCc1ccccc1)NCc1ccccc1	21µM*	?	?	?	13µM*	?
COC(=O)c1ccc2c(=O)n(CCCCCC(=O)NCc3ccccc3)c(=O)[nH]c2c1	4%	0%	i	10%	-4%	2%
COC(=O)c1ccc(C)c(NS(=O)(=O)c2ccc(C)c([N+](=O)[O-])c2)c1	-24%	12%	i	0%	-40%	?
COc1ccc(C(=O)Oc2c(Sc3ccc(C)cc3)c(C)nn2C(C)(C)C)cc1OC	·	-17%	i	?	-17%	·
CCN(CC)CCNC(=O)c1[nH]c2ccccc2c1Sc1ccc(Cl)cc1	·	?	·	?	14µM*	·
COc1cccc(C2=NS(=O)(=O)N(C)C(C(=O)Nc3cccc(O)c3)=C2)c1	·	15%	i	-28%	-4%	·
Cc1ccc(Oc2coc3cc(OC(=O)c4cccs4)ccc3c2=O)cc1	2%	42%	i	14%	-13%	-4%
N#Cc1c(NC(=O)c2ccccc2)sc2c1CCC2	?	25%	i	0%	-22%	?
Cc1cnc(C)c(-c2cccc3c2OC(CNC(=O)c2cc(C)on2)C3)n1 (stereo unspecified)	·	·	i	·	·	·
COc1ccc(-c2nc(C)c(CCNS(=O)(=O)c3cc(C)c(C)cc3C)s2)cc1	·	?	?	11µM*	-25%	·
COc1cc(OC)cc(C(=O)NCC(=O)N2CC=C(c3ccccc3)CC2)c1	16µM*	-10%	i	-29%	4%	13µM*
COC(=O)c1c(C)n(-c2ccc(C)cc2)c2ccc(O)cc12	13µM*	-14%	i	?	-39%	20µM*
O=C(Cn1sc2ccccc2c1=O)NC12CC3CC(CC(C3)C1)C2	-9%	-33%	?	?	5.6µM*	?
